According to PubChem BioAssay (NCI):
About 79,000 compounds went through this panel and 15% of them were active in at least one assay; those are over-represented in the sample as a whole. Active and inactive are the calls of the source. Cut-off read from the data, not from the text of the source: active = growth inhibition above about 70%; inactive = the rest.

Tests used:
[1] = NCI Yeast Anticancer Drug Screen. Data for the rad52 strain (AID 147);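 note: 0% = growth of vehicle-treated control cultures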; details: S. cerevisiae rad52 mutant growth inhibition, hits give high values
Method in brief: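 Compounds are applied to a genetically defined yeast strain lacking normal DNA damage repair, and inhibition of growth is expressed relative to cultures given vehicle only.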

[2] = NCI Yeast Anticancer Drug Screen. Data for the wt1 strain (AID 149);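 note: 0% = growth of vehicle-treated wt1 cultures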; details: S. cerevisiae wt1 strain (SPY 50644) growth inhibition, hits give high values
Method in brief: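 wt1 strain grown with compound or vehicle; inhibition taken from the growth difference.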

[3] = NCI Yeast Anticancer Drug Screen. Data for the rad50EPP+ strain (AID 151);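 note: 0% = growth of vehicle-treated control cultures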; details: S. cerevisiae rad50 mutant strain, hits give high values
Method in brief: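 Compounds were applied to the rad50EPP+ yeast strain, which bears a defined DNA repair alteration, and growth inhibition was determined relative to vehicle-treated cultures.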

[4] = NCI Yeast Anticancer Drug Screen. Data for the mgt1 strain (AID 153); details: S. cerevisiae mgt1 mutant growth inhibition, hits give high values
Method in brief: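 Strain: mgt1 yeast, one of a set carrying defined DNA damage repair or cell cycle control alterations. Compound-treated growth compared with vehicle.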

[5] = NCI Yeast Anticancer Drug Screen. Data for the rad50 strain (AID 155);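 note: 0% = growth of vehicle-only cultures of the same strain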; details: S. cerevisiae rad50 strain growth inhibition, hits give high values
Method in brief: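 DNA repair mutant yeast, compound exposure, growth read-out; inhibition is taken relative to vehicle.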

[6] = NCI Yeast Anticancer Drug Screen. Data for the mec2-1 strain (AID 157); details: S. cerevisiae mec2-1 strain, hits give high values
Method in brief: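 Strain: mec2-1 (DNA repair/cell cycle alteration). Compound exposure, then growth measured; inhibition expressed relative to vehicle.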

[7] = NCI Yeast Anticancer Drug Screen. Data for the rad14 strain (AID 159);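 note: 0% = growth of vehicle-treated control cultures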; details: S. cerevisiae rad14 strain growth inhibition, hits give high values
Method in brief: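 DNA repair-defective yeast, compound-exposed; % growth inhibition derived by comparison with vehicle-treated controls.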

[8] = NCI Yeast Anticancer Drug Screen. Data for the sgs1 mgt1 strain (AID 161);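 note: 0% = growth of cultures given vehicle only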; details: S. cerevisiae sgs1 mgt1 strain, hits give high values
Method in brief: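 Read-out: growth inhibition vs vehicle controls. Cells: mutant yeast strain deficient in DNA damage repair.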

[9] = NCI Yeast Anticancer Drug Screen. Data for the CLN2oe strain (AID 163);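 note: 0% = growth of vehicle-only control cultures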; details: S. cerevisiae CLN2oe strain, hits give high values
Method in brief: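 Growth of a genetically modified yeast strain is measured after compound exposure and compared with cultures given vehicle alone.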

[10] = NCI Yeast Anticancer Drug Screen. Data for the cln2 rad14 strain (AID 165);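 note: 0% = growth equal to vehicle treated cultures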; details: S. cerevisiae cln2 rad14 strain, hits give high values
Method in brief: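 Compounds are applied to the cln2 rad14 yeast strain, and growth is then compared with that of vehicle-treated cultures to give inhibition.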

[11] = NCI Yeast Anticancer Drug Screen. Data for the bub3 strain (AID 167); details: S. cerevisiae bub3 mutant strain, hits give high values
Method in brief: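 In this screen, a yeast mutant lacking normal mitotic checkpoint function is challenged with compound. Relative growth versus vehicle gives the inhibition value.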

[12] = NCI Yeast Anticancer Drug Screen. Data for the wt2 strain (AID 169);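 note: 0% = growth of vehicle-treated yeast cultures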; details: S. cerevisiae wt2 strain growth inhibition, hits give high values
Method in brief: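 This strain belongs to a panel of yeast strains with defined genetic alterations in DNA damage repair or cell cycle control. Compounds are applied, and growth inhibition is measured against vehicle-treated cultures.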

[13] = NCI Yeast Anticancer Drug Screen. Data for the mlh1 strain (AID 171);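 note: 0% = growth of vehicle-treated control cultures of the same strain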; details: S. cerevisiae mlh1 strain growth inhibition, hits give high values
Method in brief: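 Growth of the mutant yeast strain after compound exposure, expressed as inhibition relative to vehicle-only controls.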

[14] = NCI Yeast Anticancer Drug Screen. Data for the sgs1 strain (AID 173);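 note: 0% = growth of vehicle-only control cultures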; details: S. cerevisiae sgs1 mutant, hits give high values
Method in brief: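 Growth of a yeast strain bearing a defined genetic alteration is measured after compound treatment. Inhibition is expressed relative to vehicle-only controls.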

[15] = NCI Yeast Anticancer Drug Screen. Data for the mlh1 rad18 strain (AID 175); details: S. cerevisiae mlh1 rad18 strain growth inhibition, hits give high values
Method in brief: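 Read-out is yeast growth inhibition, calculated against vehicle-only controls. The compound was applied to a strain engineered with DNA damage repair alterations.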

[16] = NCI Yeast Anticancer Drug Screen. Data for the rad18 strain (AID 177); details: S. cerevisiae rad18 mutant growth inhibition, hits give high values
Method in brief: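 Growth of the mutant yeast strain after compound exposure, normalised to vehicle-only cultures.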

[17] = at 5.0 µM (retest, dose inferred, filed as 0.5)
[18] = at 50.0 µM (retest, dose inferred, filed as 5.0)

Measured: growth inhibition

C[C@@](O)(/C=C/[C@H]1CC=CC(=O)O1)[C@@H](C[C@@H](O)\C=C/C=C\C=C\CO)OP(=O)(O)O
active: [1]; at 100.0 µM 90% | [2]; at 100.0 µM 81% | [4]; at 100.0 µM 86% | [5]; at 100.0 µM 92% | [6]; at 100.0 µM 84% | [7]; at 100.0 µM 94% | [8]; at 50.0 µM 73% | [9]; at 100.0 µM 82% | [11]; at 33.0 µM 86% | [11]; [18] 91% | [11]; at 50.0 µM 86.1% | [11]; at 100.0 µM 93% | [12]; at 100.0 µM 88% | [13]; at 100.0 µM 88% | [14]; at 100.0 µM 90% | [16]; at 100.0 µM 84%
inactive: [1]; at 1.2 µM 26% | [1]; at 3.7 µM 22% | [1]; at 11.0 µM 37% | [1]; at 33.0 µM 66% | [2]; at 1.2 µM 18% | [2]; at 3.7 µM 13% | [2]; at 11.0 µM 15% | [2]; at 33.0 µM 35% | [3]; at 1.2 µM 18% | [3]; at 3.7 µM 15% | [3]; at 11.0 µM 17% | [3]; at 33.0 µM 25% | [3]; at 100.0 µM 33% | [4]; at 1.2 µM 33% | [4]; at 3.7 µM 28% | [4]; at 11.0 µM 33% | [4]; at 33.0 µM 51% | [5]; at 1.2 µM 27% | [5]; at 3.7 µM 30% | [5]; [17] 1% | [5]; at 11.0 µM 41% | [5]; at 33.0 µM 62% | [5]; [18] 53% | [5]; at 50.0 µM 67.2% | [6]; at 1.2 µM 9% | [6]; at 3.7 µM 22% | [6]; [17] -2% | [6]; at 11.0 µM 25% | [6]; at 33.0 µM 46% | [6]; [18] 34% | [6]; at 50.0 µM 50.6% | [7]; at 1.2 µM 9% | [7]; at 3.7 µM 13% | [7]; at 11.0 µM 11% | [7]; at 33.0 µM 50% | [8]; [17] 17% | [8]; [18] 60% | [9]; at 1.2 µM 46% | [9]; at 3.7 µM 26% | [9]; at 11.0 µM 25% | [9]; at 33.0 µM 54% | [10]; [17] 5% | [10]; [18] 17% | [10]; at 50.0 µM 42.6% | [11]; at 1.2 µM 29% | [11]; at 3.7 µM 45% | [11]; [17] 34% | [11]; at 11.0 µM 63% | [12]; at 1.2 µM 4% | [12]; at 3.7 µM 19% | [12]; at 11.0 µM 20% | [12]; at 33.0 µM 39% | [13]; at 1.2 µM 21% | [13]; at 3.7 µM 20% | [13]; at 11.0 µM 34% | [13]; at 33.0 µM 61% | [14]; at 1.2 µM 33% | [14]; at 3.7 µM 32% | [14]; at 11.0 µM 42% | [14]; at 33.0 µM 59% | [15]; [17] -2% | [15]; [18] 48% | [15]; at 50.0 µM 19.3% | [16]; at 1.2 µM 40% | [16]; at 3.7 µM 34% | [16]; at 11.0 µM 41% | [16]; at 33.0 µM 54%
